Mtb FBA inh: inhibitors of M. tuberculosis fructose-bisphosphate aldolase; P9WQA3; purified M. tuberculosis FBA, fluorescence read-out; inhibition, % at 1 µM; actives 2.3% (n = 360,000); in the data active = inhibition above about 27%;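 note: 0% = vehicle and 100% = reference inhibitor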
Rv3671c protease: inhibitors of M. tuberculosis serine protease Rv3671c; AID 2606; actives 0.048% (n = 320,000); P9WHR9; inhibition, % at 5.96 µM; in the data active = inhibition above about 38%;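 note: extracellular domain of Rv3671c used as enzyme; 0% = enzyme with DMSO and 100% = no enzyme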
Target sequence (P9WHR9 whole entry, looked up, the tested form may be a part): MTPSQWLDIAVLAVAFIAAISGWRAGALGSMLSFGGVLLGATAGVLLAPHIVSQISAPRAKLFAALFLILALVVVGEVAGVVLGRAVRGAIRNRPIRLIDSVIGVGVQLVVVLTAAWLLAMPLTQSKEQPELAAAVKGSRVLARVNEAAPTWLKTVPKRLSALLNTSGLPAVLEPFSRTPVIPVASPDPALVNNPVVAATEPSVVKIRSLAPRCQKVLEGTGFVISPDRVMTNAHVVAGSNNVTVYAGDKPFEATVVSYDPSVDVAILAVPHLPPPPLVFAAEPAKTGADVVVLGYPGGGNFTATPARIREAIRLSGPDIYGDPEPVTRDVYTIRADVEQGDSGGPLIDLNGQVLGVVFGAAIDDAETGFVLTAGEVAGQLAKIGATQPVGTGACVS
GDH-TPI counter: GDH-TPI coupled enzyme inhibition counter-screen; GDH-TPI coupled enzyme counterscreen, NADH absorbance; actives 1.2% (n = 360,000); inhibition, % at 4.8 µM; in the data active = inhibition above about 30%;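 note: 0% = DMSO wells and 100% = wells lacking the enzyme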
UGM FP inh: inhibitors of M. tuberculosis UDP-galactopyranose mutase; inhibition, % at 10 µM; purified UGM, fluorescence polarization probe displacement; actives 0.06% (n = 320,000); P9WIQ1; AID 504406; in the data active = inhibition above about 10%, passing the limit was not always enough
* marks the source's active call; other numbers are inactive results; · = not tested or not shown; + = active, no number. Most compounds without a hit are left out; they make up all but 3.5% or so of the library.

SMILES	Mtb FBA inh	Rv3671c protease	GDH-TPI counter	UGM FP inh
CC[n+]1c(/C=C(\C)SC)sc2ccccc21	1.6	-6.8	13.2	-1.3
CCN(C)c1ccc(/C=N\n2nnnc2N)cc1	28.1*	-5.1	23.0	-0.7
N#Cc1c(C(F)(F)F)cc(-c2cccs2)nc1SC(C(=O)O)c1ccccc1 (centres undefined)	10.0	-2.8	10.0	-1.1
CC(=O)Nc1ccc(-c2ccnc3c2CC(C(=O)NCc2ccccc2)O3)cc1 (centres undefined)	7.4	·	-17.9	·
Cc1c(-c2ccccc2)nc(N)c(C#N)c1-c1ccco1	17.6	3.9	4.8	0.2
O=C(N/N=C/c1ccc(Br)s1)c1ccco1	-3.4	3.1	66.0*	0.2
Cn1cc(S(=O)(=O)NC[C@H]2O[C@@H](n3cnc4c(N)ncnc43)[C@H](O)[C@@H]2O)cn1	5.7	·	6.2	·
Cc1cc(O)c(-c2cc(C(=O)Nc3sc4c(c3C(=O)NCc3ccco3)CCC4)[nH]n2)cc1C	2.2	-22.2	34.2*	5.1
CN1CCN(C(=O)c2cccc(-c3cccc4nccn34)c2)CC1	16.4	·	12.9	·
CC(=O)Nc1sc2c(c1-c1nc3ccccc3s1)CCN(C(C)C)C2	8.5	5.1	32.7*	-2.6
CCOC(=O)c1cc2c(=O)n3ccccc3nc2n(Cc2ccccc2)c1=N	79.1*	1.8	-5.9	1.3
CCCc1ccc(C(O)c2ncc(-c3ccccc3F)[nH]2)cc1 (centres undefined)	1.5	·	4.9	·
Cc1ccc(/C=C/C(=O)Nc2nccs2)o1	0.5	2.5	51.6*	2.4
COc1ccc(C(=O)N/C(=C\c2cn(C)c3ccccc23)C(=O)NCCCn2ccnc2)cc1	-1.2	1.9	41.4*	0.1
CCCCCc1ccc(C(=O)CCC(=O)OCC(=O)N(CC)c2c(N)n(Cc3ccccc3)c(=O)[nH]c2=O)cc1	-0.6	·	14.5	·
O=C(NCCc1ccccc1)c1coc(=O)c(Br)c1	23.6	·	41.4*	-0.3
CC(=O)Cc1nsc(NC(=O)c2ccc(-c3cc(Cl)ccc3Cl)o2)n1	10.5	-50.7	45.9*	0.4
Nc1c(C(=O)NCCN2CCOCC2)c2nc3ccccc3nc2n1-c1ccccc1	148.7*	-11.0	27.5	2.9
c1ccc2c(c1)Cn1nnnc1-2	135.4*	-5.1	-1.5	2.4
Cc1cc(/C=C(\C#N)C(=O)NCc2ccccc2)c(C)[nH]1	-2.1	·	31.0*	·
CC[n+]1c(/C=C(\C)Nc2ccccc2)sc2ccccc21	1.4	-7.8	31.0*	1.5
CCOc1ccc(S(=O)(=O)NCCC(=O)N2CCN(C(C)=O)CC2)cc1	7.7	·	-1.8	·
O=C(CSc1nnc2c(n1)[nH]c1ccc(F)cc12)NCc1ccc(F)cc1	1.5	-16.3	7.5	-2.8
N=c1c(C(=O)NCC2CCCO2)cc2c(=O)n3ccccc3nc2n1C1CCCC1 (centres undefined)	+	4.5	-0.8	1.9
CCc1ccc(CNC(=O)C2CCCN(c3nn4c(=O)cc(C)nc4s3)C2)cc1 (centres undefined)	-6.0	10.6	-3.9	1.1
SMILES	Mtb FBA inh	Rv3671c protease	GDH-TPI counter	UGM FP inh
O=[N+]([O-])c1cccc(-c2ccc(C(=S)N3CCOCC3)o2)c1	-4.9	-4.2	40.9*	-1.1
CCOC(=O)c1ccc(NC(=O)Cn2nnc(-c3ccccc3C)n2)cc1	-9.8	-67.9	-5.3	2.2
Cn1cnnc1Sc1ccc(/C=C/C(=O)c2ccc(O)cc2)cc1[N+](=O)[O-]	-2.6	6.7	37.4*	2.2
CCOC(=O)c1c(-c2ccccc2)oc2ccc(OCC(=O)NNC(=O)CCCC(=O)O)cc12	157.2*	·	5.0	3.8
O=C(O)c1ccc(NN=Cc2cc(=O)[nH]c(=O)[nH]2)cc1	-4.5	·	39.9*	·
COCCCNC(=O)CSc1nc2ccccc2c(=O)n1CCc1ccc(S(N)(=O)=O)cc1	32.0*	-0.8	-0.3	-1.6
CCc1nc(C(N)=O)c2[nH]c(=O)n(-c3ccc(OC)cc3OC)c2n1	1.6	-1.4	-6.3	-0.7
CCN(CC)C(=O)c1sc2[nH]c(=S)n(-c3ccccc3)c(=O)c2c1C	0.6	-6.8	33.2*	-0.7
O=C1c2cccc3cc([N+](=O)[O-])cc(c23)C(=O)N1/N=C/c1ccc(O)cc1O	-3.9	8.2	55.7*	3.7
CCn1c(NC(C)=O)nc2ccccc21	-2.9	9.1	2.5	-2.7
Cc1n[nH]c(=O)nc1N/N=C/c1ccc(O)c([N+](=O)[O-])c1	0.2	-5.0	42.8*	0.5
CCOC(=O)c1c(C(C)(C)C)oc2ccc(OCC#N)cc12	-0.6	-2.2	-0.9	0.0
CN(C)S(=O)(=O)c1ccc2nc(NC(=O)c3cccs3)sc2c1	10.3	-8.3	30.5	0.2
Cn1ccc2c(/C=C/c3ccc(F)cc3)cc3c(c21)C1CCC3O1 (centres undefined)	139.9*	·	·	·
COc1ccc(N=Nc2nc3cc(Br)c(Br)cc3n2C)c(OC)c1	0.2	16.3	5.8	34.3*
O=C(/C=C/c1cccs1)Nc1ccc(S(=O)(=O)Nc2ncccn2)cc1	1.6	-12.2	44.9*	3.5
COc1ccc(NC(=O)COC(=O)CN2C(=O)c3ccccc3C2=O)cc1	-0.8	·	11.7	·
O=C(c1ccccc1Oc1ccc([N+](=O)[O-])cc1)N1CCOCC1	-0.3	6.0	23.7	-2.5
COC(=O)c1c2[n+](cc3cc(OC)c(OC)cc13)CCc1cc(OC)c(OC)cc1-2	-0.1	10.3	43.4*	5.6
COc1ccc(/C=N/NC(=O)c2cccnc2)cc1COc1ccc(NC(C)=O)cc1	-7.8	-6.4	31.0*	-0.9
Fc1ccc(Nc2c(-c3ccco3)nc3ccccn23)cc1	133.4*	8.9	4.0	·
Cn1c(-c2ccsc2)c(-c2cccs2)c2cc(-c3ccc4cc[nH]c4c3)ccc21	5.5	12.5	35.2*	-0.7
CCOC(=O)Nc1ccc2c(CN3CCC(C(=O)OC)CC3)cc(=O)oc2c1	20.9	-2.0	6.9	0.8
CC(C)C[C@H](NC(=O)c1cc2cc(Cl)ccc2n1C)C(=O)N1CCC(C(=O)O)CC1	10.4	·	5.9	-0.7
O=C(N/N=C/c1cccc(O)c1)c1ccccc1O	-2.0	2.7	15.9	7.5
SMILES	Mtb FBA inh	Rv3671c protease	GDH-TPI counter	UGM FP inh
COc1ccc(C(=O)c2oc3ccc(OC)cc3c2N)cc1	8.8	-2.1	20.2	0.8
c1ccc2nc3c(nc2c1)OCC1CCCCN31 (centres undefined)	149.5*	7.0	17.9	0.1
O=C(NN=Cc1ccc(N(CCCl)CCCl)cc1)c1cccnc1	-1.1	·	37.9*	·
N#CC(C(=O)NC1CC1)c1nc2ccccc2nc1N1CCCC1 (centres undefined)	60.6*	-2.2	19.7	-1.4
Cc1ccccc1NCC(=O)N/N=C/c1c(C)c(C(=O)c2ccc(Cl)cc2)n2ccccc12	-4.5	-1.1	31.7*	-1.4
Cc1ccccc1C(=O)NC1CCN(C(=O)Nc2ccccc2Cl)CC1	1.9	4.1	1.3	-0.2
COc1ccccc1Cc1c(C(C)(C)C)nc2c3ccccc3ccn12	6.3	·	·	·

Assay outcomes deposited in PubChem by several laboratories.
